Laboratory results taken from PubChem BioAssay (NCI).
Compounds without any hit were thinned out: in the full panel of roughly 83,000, 20% have a hit.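 Treatment: one concentration, 48 hours, 96-well format. Scoring: percent growth, with anything below 10 considered active.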 Calls of active or inactive are those of the source.

Legend:
Test in all cases: NCI-60 one-dose screen, 48 h (100 = growth as untreated, 0 = no growth, -100 = all killed)
HCT-15 colon = conditions: 10 µM unless noted
HT29 colon = conditions: 10 µM unless noted
SNB-75 CNS = conditions: 10 µM unless noted
U251 CNS = conditions: 10 µM unless noted
PC-3 prostate = conditions: 10 µM unless noted
SK-MEL-5 melanoma = conditions: 10 µM unless noted
UACC-62 melanoma = conditions: 10 µM unless noted
LOX IMVI melanoma = conditions: 10 µM
SK-MEL-28 melanoma = conditions: 10 µM unless noted
SK-MEL-2 melanoma = conditions: 10 µM unless noted
EKVX NSCLC = conditions: 10 µM unless noted
UO-31 renal = conditions: 10 µM unless noted
TK-10 renal = conditions: 10 µM unless noted
ACHN renal = conditions: 10 µM unless noted
CAKI-1 renal = conditions: 10 µM unless noted
A498 renal = conditions: 10 µM unless noted
CCRF-CEM leukemia = conditions: 10 µM unless noted
MOLT-4 leukemia = conditions: 10 µM unless noted
SNB-19 CNS = conditions: 10 µM unless noted
SN12C renal = conditions: 10 µM unless noted

Measured: growth

O=C(c1ccc(Cl)cc1)c1ccc(OCCCN2CCN(c3ccncc3)CC2)cc1
active: HCT-15 colon -18.6% | SK-MEL-5 melanoma -47.7% | UACC-62 melanoma -63.5%
inactive: HT29 colon 11.2% | SNB-75 CNS 69.4% | U251 CNS 28.6% | PC-3 prostate 26.9% | LOX IMVI melanoma 10.1% | SK-MEL-28 melanoma 14.8% | SK-MEL-2 melanoma 70.1% | EKVX NSCLC 32.6% | UO-31 renal 40% | TK-10 renal 82.2% | ACHN renal 74% | CAKI-1 renal 56.7% | A498 renal 80.5% | CCRF-CEM leukemia 21.5% | MOLT-4 leukemia 15.7%

CN(C)c1ccnc(CNCCSC2(c3ccccc3)c3ccccc3C=Cc3ccccc32)c1
active: HCT-15 colon -36.9% | HT29 colon -46.4% | SNB-75 CNS -10.9% | U251 CNS -77.1% | PC-3 prostate -23.3% | SK-MEL-5 melanoma -99.4% | UACC-62 melanoma -32.2% | LOX IMVI melanoma -96.2% | SK-MEL-28 melanoma -64.6% | SK-MEL-2 melanoma -46.6% | EKVX NSCLC -24.3% | TK-10 renal 0.124% | CAKI-1 renal 3.63% | A498 renal -38.8% | CCRF-CEM leukemia -2.57% | MOLT-4 leukemia 7.41%
inactive: UO-31 renal 13.5% | ACHN renal 12.8%

Cc1cccc(NC(=O)[C@]23CCC(C)(C)CC2C2=CCC4[C@@]5(C)C[C@@H](O)[C@H](O)[C@@](C)(CO)C5CC[C@@]4(C)[C@]2(C)CC3)c1 (some centres undefined)
active: HCT-15 colon -5.5% | HT29 colon -56.1% | SK-MEL-5 melanoma -90.7% | LOX IMVI melanoma -75.2% | ACHN renal 1.52% | A498 renal -11.3% | MOLT-4 leukemia 5.2%
inactive: SNB-75 CNS 43.7% | U251 CNS 27.8% | PC-3 prostate 13.3% | UACC-62 melanoma 20.3% | SK-MEL-28 melanoma 32.5% | SK-MEL-2 melanoma 32.2% | EKVX NSCLC 11.5% | UO-31 renal 14.3% | TK-10 renal 52.9% | CAKI-1 renal 22.8% | CCRF-CEM leukemia 15.8%

COc1ccc(-c2ccnc(SCc3cc4cc(Cl)ccc4[nH]c3=O)n2)cc1
active: SNB-75 CNS -7.9% | U251 CNS 0.922%
inactive: HCT-15 colon 80.8% | HT29 colon 84.7% | PC-3 prostate 29.6% | SK-MEL-5 melanoma 37.4% | UACC-62 melanoma 42.5% | LOX IMVI melanoma 80.9% | SK-MEL-28 melanoma 64.3% | SK-MEL-2 melanoma 99% | EKVX NSCLC 57.1% | UO-31 renal 79.1% | TK-10 renal 19.5% | ACHN renal 55% | CAKI-1 renal 26.2% | A498 renal 41.6% | CCRF-CEM leukemia 79.1% | MOLT-4 leukemia 93.6%

Cc1ccc(C(SCCNCc2cc(N(C)C)ccn2)(c2ccccc2)c2ccccc2)cc1
active: HCT-15 colon -68.8% | HT29 colon -77.2% | SNB-75 CNS 8.64% | U251 CNS -89.3% | PC-3 prostate -43.4% | SK-MEL-5 melanoma -100% | UACC-62 melanoma -64.4% | LOX IMVI melanoma -100% | SK-MEL-28 melanoma -95.3% | SK-MEL-2 melanoma -36.3% | EKVX NSCLC -24.8% | UO-31 renal 8.42% | TK-10 renal -4.26% | ACHN renal 3.79% | CAKI-1 renal -10.4% | A498 renal -43.8% | CCRF-CEM leukemia -3.65% | MOLT-4 leukemia 8%

CC1(C)CC[C@]2(C(=O)Nc3ccc(Br)cc3)CC[C@]3(C)C(=CCC4[C@@]5(C)C[C@@H](O)[C@H](O)[C@@](C)(CO)C5CC[C@]43C)C2C1 (some centres undefined)
active: HCT-15 colon -13% | HT29 colon -60.9% | U251 CNS -18.9% | PC-3 prostate -13.8% | SK-MEL-5 melanoma -94.4% | UACC-62 melanoma 8.99% | LOX IMVI melanoma -86.7% | SK-MEL-2 melanoma -19.8% | A498 renal -45.2% | CCRF-CEM leukemia -19.8% | MOLT-4 leukemia -10.5%
inactive: SNB-75 CNS 57.8% | SK-MEL-28 melanoma 32.1% | EKVX NSCLC 15.5% | UO-31 renal 21.1% | TK-10 renal 22.5% | ACHN renal 17.7% | CAKI-1 renal 20.6%

COc1cc(NC(=O)c2cccc(C3CCc4c(cc(OC)c(OC)c4OC)O3)c2)cc(OC)c1OC (centres undefined)
inactive: SNB-75 CNS 11.5% | SNB-19 CNS 27.1% | SK-MEL-28 melanoma 38.9% | EKVX NSCLC 35.3% | SN12C renal 13.2% | TK-10 renal 56.6% | ACHN renal 17.3% | A498 renal 112% | CCRF-CEM leukemia 18.1% | MOLT-4 leukemia 11.8%
active: HCT-15 colon 7.46% | HT29 colon 3.59% | SK-MEL-5 melanoma -58% | UACC-62 melanoma -28.6% | SK-MEL-2 melanoma -1.8% | UO-31 renal 3.46%

CN(C)c1ccnc(NCCCSC(c2ccccc2)(c2ccccc2)c2ccccc2)c1
active: HT29 colon -51.8% | U251 CNS 6.61% | PC-3 prostate 7.71% | SK-MEL-5 melanoma -98.4% | SK-MEL-28 melanoma -77.3% | CCRF-CEM leukemia -26.3% | MOLT-4 leukemia -8.29%
inactive: HCT-15 colon 10.7% | SNB-75 CNS 63.1% | UACC-62 melanoma 28.6% | LOX IMVI melanoma 47.9% | SK-MEL-2 melanoma 43% | EKVX NSCLC 35.5% | UO-31 renal 28.9% | TK-10 renal 74.4% | ACHN renal 53.3% | CAKI-1 renal 30.8% | A498 renal 89.6%

CCCCCCCCOc1cccc(S(=O)(=O)Nc2ccc(C)cc2C(=O)O)c1
inactive: HCT-15 colon 92.4% | HT29 colon 110% | SNB-75 CNS 94.9% | U251 CNS 91.5% | PC-3 prostate 88.2% | SK-MEL-5 melanoma 89.1% | UACC-62 melanoma 85.4% | LOX IMVI melanoma 101% | SK-MEL-28 melanoma 106% | SK-MEL-2 melanoma 89.7% | EKVX NSCLC 92.8% | UO-31 renal 85.9% | TK-10 renal 102% | ACHN renal 98.1% | CAKI-1 renal 85.8% | A498 renal 107% | CCRF-CEM leukemia 72.5% | MOLT-4 leukemia 90.5%

Clc1ccc(-c2ccc(OCCCN3CCN(c4ccncc4)CC3)cc2)cc1
active: HCT-15 colon -66% | HT29 colon -30.6% | LOX IMVI melanoma -89.8% | CCRF-CEM leukemia 4.35% | MOLT-4 leukemia 1.95%
inactive: SNB-75 CNS 83.6% | U251 CNS 35.7% | PC-3 prostate 24.6% | SK-MEL-5 melanoma 13.7% | UACC-62 melanoma 74% | SK-MEL-28 melanoma 90.1% | SK-MEL-2 melanoma 100% | EKVX NSCLC 30.7% | UO-31 renal 66.3% | TK-10 renal 89.5% | ACHN renal 87.8% | CAKI-1 renal 66.6% | A498 renal 84.7%

COc1ccc(-c2nc(SC(C)C)nc(NCCc3c[nH]c4ccccc34)c2C#N)cc1
inactive: HCT-15 colon 15.3% | SNB-75 CNS 65.6% | U251 CNS 27.1% | PC-3 prostate 11.7% | UACC-62 melanoma 73.6% | LOX IMVI melanoma 21.2% | SK-MEL-28 melanoma 69.7% | SK-MEL-2 melanoma 74.6% | EKVX NSCLC 30.4% | UO-31 renal 40% | TK-10 renal 90.6% | ACHN renal 48.9% | CAKI-1 renal 43% | A498 renal 65.9% | CCRF-CEM leukemia 18.5% | MOLT-4 leukemia 18.1%
active: HT29 colon 8.23% | SK-MEL-5 melanoma 5.52%

CCCSc1nc(NCCc2c[nH]c3ccccc23)c(C#N)c(-c2ccc(F)cc2)n1
inactive: HCT-15 colon 18.8% | HT29 colon 15.6% | SNB-75 CNS 85.7% | U251 CNS 28.2% | PC-3 prostate 23.8% | SK-MEL-5 melanoma 13.1% | UACC-62 melanoma 54.6% | LOX IMVI melanoma 21.1% | SK-MEL-28 melanoma 63.3% | SK-MEL-2 melanoma 92% | EKVX NSCLC 50.8% | UO-31 renal 68.7% | TK-10 renal 91.6% | ACHN renal 59.2% | CAKI-1 renal 52.3% | A498 renal 96.8% | CCRF-CEM leukemia 33.6%

CN(C)c1ccnc(CNCCSC2(c3ccc(C(F)(F)F)cc3)c3ccccc3CCc3ccccc32)c1
active: HCT-15 colon -82.8% | HT29 colon -65.9% | SNB-75 CNS -2.6% | U251 CNS -94.9% | PC-3 prostate -35.3% | SK-MEL-5 melanoma -99.6% | UACC-62 melanoma -5.98% | LOX IMVI melanoma -98.1% | SK-MEL-28 melanoma -81.7% | SK-MEL-2 melanoma -37.6% | EKVX NSCLC -25.3% | UO-31 renal 1.7% | TK-10 renal 0.0233% | ACHN renal -12.1% | CAKI-1 renal -0.905% | A498 renal -4.68% | CCRF-CEM leukemia -43.6% | MOLT-4 leukemia -20.9%

CCCCSc1nc(NCCc2c[nH]c3ccccc23)c(C#N)c(-c2ccc(OC)cc2)n1
inactive: HCT-15 colon 24.9% | HT29 colon 25.1% | SNB-75 CNS 65.4% | U251 CNS 55.2% | PC-3 prostate 23.2% | SK-MEL-5 melanoma 46.2% | UACC-62 melanoma 71.2% | LOX IMVI melanoma 37.7% | SK-MEL-28 melanoma 75.8% | SK-MEL-2 melanoma 76.6% | EKVX NSCLC 40.1% | UO-31 renal 59.3% | TK-10 renal 102% | ACHN renal 66.6% | CAKI-1 renal 53.6% | A498 renal 103% | CCRF-CEM leukemia 27.8% | MOLT-4 leukemia 26.3%

CC(C)Sc1nc(NCCc2c[nH]c3ccccc23)c(C#N)c(-c2ccccc2)n1
active: HCT-15 colon -19.9% | HT29 colon -30.6% | SK-MEL-5 melanoma -6.58% | LOX IMVI melanoma -68.7% | CCRF-CEM leukemia 8.66% | MOLT-4 leukemia 5.18%
inactive: SNB-75 CNS 60.6% | U251 CNS 15.5% | PC-3 prostate 12.6% | UACC-62 melanoma 79.4% | SK-MEL-28 melanoma 81.5% | SK-MEL-2 melanoma 68.7% | EKVX NSCLC 18% | UO-31 renal 32.1% | TK-10 renal 67.4% | ACHN renal 33% | CAKI-1 renal 34.3% | A498 renal 23.4%

CCN(CC)c1ccc(/C=N/Nc2nc(-c3ccc(Br)cc3)cs2)c(O)c1
active: LOX IMVI melanoma -57.5% | CCRF-CEM leukemia 1.36%
inactive: HCT-15 colon 11.5% | HT29 colon 56.3% | SNB-75 CNS 77.4% | U251 CNS 81.7% | PC-3 prostate 85.2% | SK-MEL-5 melanoma 77.2% | UACC-62 melanoma 77.4% | SK-MEL-28 melanoma 86.2% | SK-MEL-2 melanoma 94.6% | EKVX NSCLC 90.9% | SN12C renal 23.1% | UO-31 renal 65.4% | ACHN renal 76.1% | CAKI-1 renal 55.1% | A498 renal 102% | MOLT-4 leukemia 12.3%

Cc1ccc(S(=O)(=O)c2nc(S(=O)(=O)c3ccc(C)cc3)c(N3CCC(O)CC3)s2)cc1
inactive: HCT-15 colon 22.9% | HT29 colon 77.8% | SNB-75 CNS 97.5% | U251 CNS 57.7% | PC-3 prostate 56.8% | SK-MEL-5 melanoma 78.1% | UACC-62 melanoma 42% | LOX IMVI melanoma 50.5% | SK-MEL-28 melanoma 81.9% | SK-MEL-2 melanoma 66.6% | EKVX NSCLC 63.1% | SN12C renal 74% | UO-31 renal 73.7% | TK-10 renal 129% | ACHN renal 97.8% | CAKI-1 renal 69.2% | A498 renal 86.1% | CCRF-CEM leukemia 23.8% | MOLT-4 leukemia 38%
